Reference: PMC7862700, “An all-to-all approach to the identification of sequence-specific readers for epigenetic DNA modifications on cytosine”

What was measured:
Assay in all cases: DAPPL (digital affinity profiling via proximity ligation, sequencing); 10 mM Tris-HCl pH 7.5, 50 mM NaCl, 1 mM DTT, 4% glycerol, room temperature, 30 min; GST-TFs on glutathione beads, 16-mer random dsDNA library, 0.1% formaldehyde crosslink after washing; high values mean tight binding
FEV = target: T1, FEV (Homo sapiens, UniProt Q99581 1-238); conditions: protein: recombinant; tags: N-terminal GST; dsDNA, one strand shown
T1 sequence: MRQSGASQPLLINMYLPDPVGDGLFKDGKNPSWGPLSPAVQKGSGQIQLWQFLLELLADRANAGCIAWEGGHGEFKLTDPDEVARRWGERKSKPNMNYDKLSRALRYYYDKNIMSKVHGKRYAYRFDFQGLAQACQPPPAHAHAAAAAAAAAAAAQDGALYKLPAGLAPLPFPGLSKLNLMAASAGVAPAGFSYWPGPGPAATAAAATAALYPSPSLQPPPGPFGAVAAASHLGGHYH
How it was run: (§1)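 Binding signal is each hexamer's read frequency for a factor divided by its frequency in the tag-only sample. The factors were GST-fused human transcription factors from yeast, captured on glutathione beads, DNA-barcoded and pooled with that sample. Pools were incubated with 200 nmole of a random double-stranded 16-mer DNA library in Tris/NaCl/DTT/glycerol buffer at room temperature for 30 min, then washed, crosslinked with 0.1% formaldehyde, proximity-ligated with BsaI/T4 ligase (1 h, 37 °C), PCR-amplified and sequenced on an Illumina NextSeq500.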

ETV5 = ETV5 (Homo sapiens, UniProt P41161 1-510); conditions: protein: recombinant; tags: N-terminal GST; dsDNA, one strand shown
How it was run: as §1

HSF1 = HSF1 (Homo sapiens, UniProt Q00613 1-529); conditions: protein: recombinant; tags: N-terminal GST; chain copies: 3; dsDNA, one strand shown
How it was run: as §1

SPIC = target: T2, SPIC (Homo sapiens, UniProt Q8N5J4 1-248); conditions: protein: recombinant; tags: N-terminal GST; dsDNA, one strand shown
T2 sequence: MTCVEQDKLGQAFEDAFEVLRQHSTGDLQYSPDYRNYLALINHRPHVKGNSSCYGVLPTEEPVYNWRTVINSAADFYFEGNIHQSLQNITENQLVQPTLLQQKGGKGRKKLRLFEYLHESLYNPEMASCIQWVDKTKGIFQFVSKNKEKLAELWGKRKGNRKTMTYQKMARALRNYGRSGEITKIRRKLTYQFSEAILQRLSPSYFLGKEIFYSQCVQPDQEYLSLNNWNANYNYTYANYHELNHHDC
How it was run: as §1

ELF4 = ELF4 (Homo sapiens, UniProt Q99607 1-663); conditions: protein: recombinant; tags: N-terminal GST; dsDNA, one strand shown
How it was run: as §1

ELK4 = target: T3, ELK4 (Homo sapiens, UniProt P28324-2 1-405); conditions: protein: recombinant; tags: N-terminal GST; dsDNA, one strand shown
T3 sequence: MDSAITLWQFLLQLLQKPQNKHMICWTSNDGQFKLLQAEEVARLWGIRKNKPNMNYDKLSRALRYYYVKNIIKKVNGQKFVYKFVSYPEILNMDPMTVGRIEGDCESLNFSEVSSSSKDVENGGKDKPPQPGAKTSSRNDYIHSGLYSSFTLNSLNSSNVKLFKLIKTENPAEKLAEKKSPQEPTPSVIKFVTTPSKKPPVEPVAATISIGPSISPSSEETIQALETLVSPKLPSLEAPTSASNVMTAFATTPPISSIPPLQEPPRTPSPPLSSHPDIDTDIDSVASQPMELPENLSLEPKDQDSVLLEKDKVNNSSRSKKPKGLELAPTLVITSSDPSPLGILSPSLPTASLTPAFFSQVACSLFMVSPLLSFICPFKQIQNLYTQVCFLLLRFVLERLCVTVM
How it was run: as §1

ETV2 = target: T4, ETV2 (Homo sapiens, UniProt O00321 1-342); conditions: protein: recombinant; tags: N-terminal GST; dsDNA, one strand shown
T4 sequence: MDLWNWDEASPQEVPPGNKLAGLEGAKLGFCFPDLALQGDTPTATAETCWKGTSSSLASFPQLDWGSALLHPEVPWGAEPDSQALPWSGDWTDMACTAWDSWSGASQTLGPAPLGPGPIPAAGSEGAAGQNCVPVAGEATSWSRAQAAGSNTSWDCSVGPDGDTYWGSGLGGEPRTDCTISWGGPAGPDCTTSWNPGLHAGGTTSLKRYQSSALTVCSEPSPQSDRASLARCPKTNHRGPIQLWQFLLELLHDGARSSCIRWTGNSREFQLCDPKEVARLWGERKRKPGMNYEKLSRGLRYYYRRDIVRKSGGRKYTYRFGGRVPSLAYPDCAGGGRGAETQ
How it was run: as §1

ELF3 = target: T5, ELF3 (Homo sapiens, UniProt P78545 1-371); conditions: protein: recombinant; tags: N-terminal GST; dsDNA, one strand shown
T5 sequence: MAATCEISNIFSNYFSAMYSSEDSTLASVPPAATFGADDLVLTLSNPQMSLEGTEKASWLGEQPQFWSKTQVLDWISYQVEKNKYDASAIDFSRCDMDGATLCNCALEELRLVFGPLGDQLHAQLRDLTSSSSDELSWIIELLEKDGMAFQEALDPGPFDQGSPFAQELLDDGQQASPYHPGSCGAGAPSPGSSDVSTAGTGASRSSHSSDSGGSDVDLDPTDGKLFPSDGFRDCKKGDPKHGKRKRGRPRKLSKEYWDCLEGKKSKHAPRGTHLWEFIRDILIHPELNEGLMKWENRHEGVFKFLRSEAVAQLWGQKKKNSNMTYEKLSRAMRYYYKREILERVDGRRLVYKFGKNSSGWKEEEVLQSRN
How it was run: as §1

CRX = CRX (Homo sapiens, UniProt O43186 1-299); conditions: protein: recombinant; tags: N-terminal GST; dsDNA, one strand shown
How it was run: as §1

ETV1 = ETV1 (Homo sapiens, UniProt P50549 1-477); conditions: protein: recombinant; tags: N-terminal GST; dsDNA, one strand shown
How it was run: as §1

ERF = target: T6, ERF (Homo sapiens, UniProt P50548 1-548); conditions: protein: recombinant; tags: N-terminal GST; dsDNA, one strand shown
T6 sequence: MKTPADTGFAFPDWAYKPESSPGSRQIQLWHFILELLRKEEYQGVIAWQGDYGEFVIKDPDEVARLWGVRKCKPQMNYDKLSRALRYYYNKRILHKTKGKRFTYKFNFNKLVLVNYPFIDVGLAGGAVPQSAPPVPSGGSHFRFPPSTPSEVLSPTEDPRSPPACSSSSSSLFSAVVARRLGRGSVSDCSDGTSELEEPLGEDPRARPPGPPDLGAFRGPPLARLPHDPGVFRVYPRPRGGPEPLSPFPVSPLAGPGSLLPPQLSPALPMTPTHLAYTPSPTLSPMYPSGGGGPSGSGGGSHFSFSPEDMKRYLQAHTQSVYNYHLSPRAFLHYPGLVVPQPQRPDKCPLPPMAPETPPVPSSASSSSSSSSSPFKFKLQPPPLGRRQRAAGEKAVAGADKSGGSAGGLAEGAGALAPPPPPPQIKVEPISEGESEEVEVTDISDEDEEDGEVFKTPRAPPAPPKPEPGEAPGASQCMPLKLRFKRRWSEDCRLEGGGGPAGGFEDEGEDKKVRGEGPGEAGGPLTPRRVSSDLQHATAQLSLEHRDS
How it was run: as §1

ETV3L = target: T7, ETV3L (Homo sapiens, UniProt Q6ZN32 1-361); conditions: protein: recombinant; tags: N-terminal GST; dsDNA, one strand shown
T7 sequence: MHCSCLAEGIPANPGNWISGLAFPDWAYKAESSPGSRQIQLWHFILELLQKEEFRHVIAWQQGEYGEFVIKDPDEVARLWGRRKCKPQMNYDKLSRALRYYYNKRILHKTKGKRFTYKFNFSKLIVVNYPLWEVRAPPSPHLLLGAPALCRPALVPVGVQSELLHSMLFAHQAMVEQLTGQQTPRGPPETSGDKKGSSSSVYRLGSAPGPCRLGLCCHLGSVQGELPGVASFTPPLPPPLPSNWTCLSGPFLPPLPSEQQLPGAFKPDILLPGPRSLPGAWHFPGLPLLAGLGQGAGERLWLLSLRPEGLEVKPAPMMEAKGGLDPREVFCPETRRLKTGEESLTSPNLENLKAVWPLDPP
How it was run: as §1

ETS2 = target: T8, ETS2 (Homo sapiens, UniProt P15036 1-469); conditions: protein: recombinant; tags: N-terminal GST; dsDNA, one strand shown
T8 sequence: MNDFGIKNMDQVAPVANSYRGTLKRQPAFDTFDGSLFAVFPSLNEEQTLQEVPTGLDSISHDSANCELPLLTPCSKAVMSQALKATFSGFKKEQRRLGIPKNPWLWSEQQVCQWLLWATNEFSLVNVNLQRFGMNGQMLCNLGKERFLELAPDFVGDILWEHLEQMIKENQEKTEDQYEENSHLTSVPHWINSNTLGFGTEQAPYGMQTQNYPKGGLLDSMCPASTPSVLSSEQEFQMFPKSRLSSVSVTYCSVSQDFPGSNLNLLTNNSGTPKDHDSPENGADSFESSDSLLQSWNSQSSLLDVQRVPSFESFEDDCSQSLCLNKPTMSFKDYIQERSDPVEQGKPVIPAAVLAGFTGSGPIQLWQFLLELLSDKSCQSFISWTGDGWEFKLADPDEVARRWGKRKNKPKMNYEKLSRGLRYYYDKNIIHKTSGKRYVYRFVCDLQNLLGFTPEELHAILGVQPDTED
How it was run: as §1

SPDEF = target: T9, SPDEF (Homo sapiens, UniProt O95238 1-335); conditions: protein: recombinant; tags: N-terminal GST; dsDNA, one strand shown
T9 sequence: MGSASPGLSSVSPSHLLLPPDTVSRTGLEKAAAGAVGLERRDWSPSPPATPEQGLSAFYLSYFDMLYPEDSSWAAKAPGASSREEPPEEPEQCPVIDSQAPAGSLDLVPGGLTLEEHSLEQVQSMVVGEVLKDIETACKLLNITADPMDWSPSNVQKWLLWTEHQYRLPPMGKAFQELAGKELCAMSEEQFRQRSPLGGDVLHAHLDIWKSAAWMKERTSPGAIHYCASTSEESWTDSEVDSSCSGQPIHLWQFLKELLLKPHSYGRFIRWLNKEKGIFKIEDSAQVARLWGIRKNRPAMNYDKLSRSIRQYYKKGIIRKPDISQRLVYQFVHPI
How it was run: as §1

ETV7 = target: T10, ETV7 (Homo sapiens, UniProt Q9Y603 1-341); conditions: protein: recombinant; tags: N-terminal GST; dsDNA, one strand shown
T10 sequence: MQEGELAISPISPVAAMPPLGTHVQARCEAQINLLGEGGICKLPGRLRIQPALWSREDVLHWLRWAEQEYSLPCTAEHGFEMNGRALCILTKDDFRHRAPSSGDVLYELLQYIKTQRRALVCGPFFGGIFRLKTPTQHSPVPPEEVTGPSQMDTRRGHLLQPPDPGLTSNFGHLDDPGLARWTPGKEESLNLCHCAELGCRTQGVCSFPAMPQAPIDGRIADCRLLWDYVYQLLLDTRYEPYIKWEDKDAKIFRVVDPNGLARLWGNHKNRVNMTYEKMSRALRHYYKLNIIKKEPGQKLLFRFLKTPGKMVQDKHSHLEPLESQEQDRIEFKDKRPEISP
How it was run: as §1

ELF5 = target: T11, ELF5 (Homo sapiens, UniProt Q9UKW6-2 1-255); conditions: protein: recombinant; tags: N-terminal GST; dsDNA, one strand shown
T11 sequence: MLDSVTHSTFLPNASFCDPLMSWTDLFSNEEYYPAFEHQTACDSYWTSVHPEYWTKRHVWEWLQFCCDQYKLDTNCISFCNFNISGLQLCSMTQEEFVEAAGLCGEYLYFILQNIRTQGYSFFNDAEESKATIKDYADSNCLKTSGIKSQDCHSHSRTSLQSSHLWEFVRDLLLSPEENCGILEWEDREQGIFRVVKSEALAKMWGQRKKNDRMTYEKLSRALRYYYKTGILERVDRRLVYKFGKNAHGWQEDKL
How it was run: as §1

ETV3 = target: T12, ETV3 (Homo sapiens, UniProt P41162-2 1-143); conditions: protein: recombinant; tags: N-terminal GST; dsDNA, one strand shown
T12 sequence: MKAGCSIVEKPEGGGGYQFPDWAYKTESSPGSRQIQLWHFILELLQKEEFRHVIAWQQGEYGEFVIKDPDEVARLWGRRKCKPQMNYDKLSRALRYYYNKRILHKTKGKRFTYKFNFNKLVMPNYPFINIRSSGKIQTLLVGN
How it was run: as §1

ETV6 = ETV6 (Homo sapiens, UniProt P41212 1-452); conditions: protein: recombinant; tags: N-terminal GST; dsDNA, one strand shown
How it was run: as §1

ETV6, sequence (P41212 whole entry): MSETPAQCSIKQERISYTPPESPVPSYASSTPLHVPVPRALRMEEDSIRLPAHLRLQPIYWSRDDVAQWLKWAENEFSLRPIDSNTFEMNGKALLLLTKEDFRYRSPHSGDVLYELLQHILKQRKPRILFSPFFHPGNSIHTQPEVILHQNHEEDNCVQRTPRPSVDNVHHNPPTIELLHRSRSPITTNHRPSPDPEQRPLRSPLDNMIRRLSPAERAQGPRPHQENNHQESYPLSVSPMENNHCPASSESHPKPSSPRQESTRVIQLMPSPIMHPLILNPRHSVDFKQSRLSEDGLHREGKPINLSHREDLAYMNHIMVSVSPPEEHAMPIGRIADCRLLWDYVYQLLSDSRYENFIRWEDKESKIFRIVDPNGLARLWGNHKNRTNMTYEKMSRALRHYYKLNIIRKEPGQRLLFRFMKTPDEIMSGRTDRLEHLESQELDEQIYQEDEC
HSF1, sequence (Q00613 whole entry): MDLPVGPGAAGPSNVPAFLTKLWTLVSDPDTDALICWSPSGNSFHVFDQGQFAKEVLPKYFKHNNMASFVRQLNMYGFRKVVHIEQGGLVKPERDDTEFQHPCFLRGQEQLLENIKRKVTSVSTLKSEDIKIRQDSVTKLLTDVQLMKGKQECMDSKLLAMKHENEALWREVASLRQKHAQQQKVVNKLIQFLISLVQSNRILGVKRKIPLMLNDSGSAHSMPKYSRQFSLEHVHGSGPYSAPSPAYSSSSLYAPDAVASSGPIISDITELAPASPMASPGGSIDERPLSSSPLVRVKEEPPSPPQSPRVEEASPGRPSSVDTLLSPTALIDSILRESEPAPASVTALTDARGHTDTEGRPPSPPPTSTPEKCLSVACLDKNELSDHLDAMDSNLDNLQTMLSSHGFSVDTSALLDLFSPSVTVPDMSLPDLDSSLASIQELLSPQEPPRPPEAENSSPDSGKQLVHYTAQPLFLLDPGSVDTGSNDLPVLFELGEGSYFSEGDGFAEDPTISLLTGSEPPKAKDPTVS
ETV1, sequence (P50549 whole entry): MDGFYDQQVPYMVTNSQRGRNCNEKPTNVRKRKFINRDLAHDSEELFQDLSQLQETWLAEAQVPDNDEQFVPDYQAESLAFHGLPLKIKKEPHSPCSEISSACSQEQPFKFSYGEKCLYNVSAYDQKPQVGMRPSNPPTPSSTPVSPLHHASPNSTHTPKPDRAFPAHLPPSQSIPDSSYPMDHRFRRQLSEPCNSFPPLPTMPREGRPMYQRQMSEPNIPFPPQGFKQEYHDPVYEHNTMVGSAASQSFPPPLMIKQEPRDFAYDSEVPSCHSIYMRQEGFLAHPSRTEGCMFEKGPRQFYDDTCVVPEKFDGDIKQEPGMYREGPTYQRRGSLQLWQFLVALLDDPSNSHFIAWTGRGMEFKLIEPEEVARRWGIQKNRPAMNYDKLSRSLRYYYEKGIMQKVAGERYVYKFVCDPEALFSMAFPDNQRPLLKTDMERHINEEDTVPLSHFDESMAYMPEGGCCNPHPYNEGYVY
CRX, sequence (O43186 whole entry): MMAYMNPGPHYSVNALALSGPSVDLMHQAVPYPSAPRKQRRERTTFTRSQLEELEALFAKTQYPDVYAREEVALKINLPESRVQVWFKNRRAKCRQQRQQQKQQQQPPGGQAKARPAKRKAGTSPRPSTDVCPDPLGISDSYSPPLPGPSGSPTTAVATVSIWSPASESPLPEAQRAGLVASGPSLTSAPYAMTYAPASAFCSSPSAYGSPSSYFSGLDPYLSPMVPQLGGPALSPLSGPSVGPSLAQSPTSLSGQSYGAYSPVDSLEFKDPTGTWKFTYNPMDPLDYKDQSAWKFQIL
ETV5, sequence (P41161 whole entry): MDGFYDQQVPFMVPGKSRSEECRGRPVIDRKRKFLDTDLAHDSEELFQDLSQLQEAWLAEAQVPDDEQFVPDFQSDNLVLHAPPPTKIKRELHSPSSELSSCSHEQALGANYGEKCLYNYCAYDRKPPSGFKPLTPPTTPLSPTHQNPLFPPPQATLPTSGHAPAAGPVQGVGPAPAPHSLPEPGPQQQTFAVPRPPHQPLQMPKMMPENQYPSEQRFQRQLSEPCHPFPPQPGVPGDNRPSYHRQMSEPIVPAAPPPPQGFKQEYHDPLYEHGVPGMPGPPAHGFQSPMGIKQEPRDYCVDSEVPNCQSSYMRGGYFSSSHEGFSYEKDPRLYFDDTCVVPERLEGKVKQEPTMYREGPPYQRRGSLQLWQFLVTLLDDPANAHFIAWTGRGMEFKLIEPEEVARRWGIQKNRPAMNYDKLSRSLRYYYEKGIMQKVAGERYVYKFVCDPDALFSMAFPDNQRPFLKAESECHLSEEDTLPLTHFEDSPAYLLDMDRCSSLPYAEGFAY
ELF4, sequence (Q99607 whole entry): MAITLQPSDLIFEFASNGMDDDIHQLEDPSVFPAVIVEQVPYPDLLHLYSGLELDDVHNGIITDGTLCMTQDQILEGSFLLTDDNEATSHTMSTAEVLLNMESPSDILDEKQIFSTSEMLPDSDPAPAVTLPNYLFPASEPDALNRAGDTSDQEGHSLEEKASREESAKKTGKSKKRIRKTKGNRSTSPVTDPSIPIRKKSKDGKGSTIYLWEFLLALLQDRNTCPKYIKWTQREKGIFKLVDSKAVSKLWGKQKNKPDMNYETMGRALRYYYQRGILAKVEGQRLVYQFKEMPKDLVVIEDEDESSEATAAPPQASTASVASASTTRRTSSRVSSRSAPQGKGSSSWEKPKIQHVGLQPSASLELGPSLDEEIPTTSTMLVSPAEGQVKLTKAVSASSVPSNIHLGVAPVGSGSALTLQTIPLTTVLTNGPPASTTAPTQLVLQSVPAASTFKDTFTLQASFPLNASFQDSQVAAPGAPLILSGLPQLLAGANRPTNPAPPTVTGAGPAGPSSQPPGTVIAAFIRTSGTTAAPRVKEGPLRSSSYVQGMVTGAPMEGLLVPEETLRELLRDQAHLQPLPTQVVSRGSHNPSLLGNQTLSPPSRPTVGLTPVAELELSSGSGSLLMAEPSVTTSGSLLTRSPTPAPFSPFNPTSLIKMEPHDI

GCTGTA
binding signal (FEV): 1.15 fold enrichment (6-mer frequency, TF over GST control) | binding signal (ETV5): 1.06 fold enrichment (6-mer frequency, TF over GST control) | binding signal (HSF1): 1 fold enrichment (6-mer frequency, TF over GST control) | binding signal (SPIC): 1.36 fold enrichment (6-mer frequency, TF over GST control) | binding signal (ELF4): 1.08 fold enrichment (6-mer frequency, TF over GST control) | binding signal (ELK4): 1.09 fold enrichment (6-mer frequency, TF over GST control) | binding signal (ETV2): 1.08 fold enrichment (6-mer frequency, TF over GST control) | binding signal (ELF3): 1.07 fold enrichment (6-mer frequency, TF over GST control) | binding signal (CRX): 1.02 fold enrichment (6-mer frequency, TF over GST control) | binding signal (ETV1): 1.06 fold enrichment (6-mer frequency, TF over GST control) | binding signal (ERF): 1.24 fold enrichment (6-mer frequency, TF over GST control) | binding signal (ETV3L): 1.02 fold enrichment (6-mer frequency, TF over GST control) | binding signal (ETS2): 1.1 fold enrichment (6-mer frequency, TF over GST control) | binding signal (SPDEF): 1.12 fold enrichment (6-mer frequency, TF over GST control) | binding signal (ETV7): 1.09 fold enrichment (6-mer frequency, TF over GST control) | binding signal (ELF5): 1.07 fold enrichment (6-mer frequency, TF over GST control) | binding signal (ETV3): 1.08 fold enrichment (6-mer frequency, TF over GST control) | binding signal (ETV6): 1.13 fold enrichment (6-mer frequency, TF over GST control)
